B1: PhoQ; a variant is named by its letters at X, in order, P23837 (parent)
chain: MKKLLRLFFPLSLRVRFLLATAAVVLVLSLAYGMVALIGYSVSFDKTTFRLLRGESNLFYTLAKWENNKLHVELPENIDKQSPTMTLIYDENGQLLWAQRDVPWLMKMIQPDWLKSNGFHEIEADVNDTSLLLSGDHSIQQQLQEVREDDDDAEMTHSVAVNVYPATSRMPKLTIVVVDTIPVELKSSYMVWSWFIYVLSANLLLVIPLLWVAAWWSLRPIEALAKEVRELEEHNRELLNPATTRELTSLVRNLNRLLKSERERYDKYRTTLTDLTHSLKTPLXXLQXXLRSLRSEKMSVSDAEPVMLEQISRISQQIGYYLHRASMRGGTLLSRELHPVAPLLDNLTSALNKVYQRKGVNISLDISPEISFVGEQNDFVEVMGNVLDNACKYCLEFVEISARQTDEHLYIVVEDDGPGIPLSKREVIFDRGQRVDTLRPGQGVGLAVAREITEQYEGKIVAGESMLGGARMEVIFGRQHSAPKDE

Our source for the enrichment ratio values is a collection of fitness landscapes (doi:10.1126/science.1257360).

Over roughly 140,000 sequences, “enrichment ratio after two sorts for PhoP signalling” has its median near 0; the highest 2% begin near 11. Shown is part of a subset that was picked to be rich in the highest values. Some results are limits rather than exact numbers.

Variants of B1 are the subject of this experiment. Description: enrichment ratio after two sorts for PhoP signalling (ratio (wild type AVST 3.29)); higher = more functional. Conditions: with PhoP (E. coli).
In the case of KSGH, the enrichment ratio is not above 0.25. The same measure for THSH: 12.3; for TCGP: 1.63. SHSH: the enrichment ratio was found to be 0.368. The same measure for KLGH: not above 0.25. Next, HFGH: not above 0.25. Next, NHSH: not above 0.25; TCGH: 23.5; TLGH: 12.5.

TLGP: the enrichment ratio is not above 0.25. As for VEGH, the enrichment ratio was not above 0.25.

Consider THGH, for which the enrichment ratio is 13.1. The same measure for NPCL: not above 0.25.

With WFFE, the enrichment ratio is not above 0.25. The same measure for IMHM: not above 0.25. The same measure for NGPM: not above 0.25. The same measure for PILN: not above 0.25. With REPM, the enrichment ratio is not above 0.25. In the case of FADW, the enrichment ratio is not above 0.25.

As to TMGP, the enrichment ratio is not above 0.25.

TMTH: the enrichment ratio is 9.92.

Take TMGH: the enrichment ratio amounted to 15.3. As to STKH, the enrichment ratio is not above 0.25. The same measure for MCYL: 13; for MLYL: 10.2; for MCGV: 13.4.

Turning to MEGV, the enrichment ratio was not above 0.25. The same measure for MNYL: 12; for MEYL: 3.47. For the variant YTGM, the enrichment ratio was not above 0.25. Next, KLYL: not above 0.25; MMGV: not above 0.25.

Turning to MNNL, the enrichment ratio worked out at 0.29.

On to TTGD, for which the enrichment ratio came out at 0.456. The same measure for TTGM: 28.6. The same measure for DQFA: not above 0.25; for KQAS: not above 0.25. Next, PFKG: not above 0.25; NGPW: not above 0.25; AAVK: not above 0.25. In the case of MCVA, the enrichment ratio is not above 0.25. The same measure for MCRM: not above 0.25; for MCDS: not above 0.25. The same measure for KAHM: not above 0.25. The same measure for TAHM: 14.1. On to MCAY, for which the enrichment ratio was determined as 4.41. With MCYI, the enrichment ratio is 27.7. Next, NAHM: not above 0.25; MCYK: not above 0.25. Next, MCCK: not above 0.25; MCWI: 18.3; MCWM: 16.4.

As to LMRM, the enrichment ratio is not above 0.25. The same measure for TVRL: 0.897; for LALM: 8.02; for FHFV: not above 0.25. The same measure for EESR: not above 0.25; for ICGM: not above 0.25. Next, THGM: 12.3; TGGM: not above 0.25. For the variant FDHM, the enrichment ratio is not above 0.25. On to FVHM, for which the enrichment ratio is not above 0.25. Next, MKAM: not above 0.25. The same measure for MCAM: 12.2; for KCAM: not above 0.25; for MAHM: 14.7. Next, ICWM: not above 0.25; ICAM: 17.4. Consider KCGM, for which the enrichment ratio is not above 0.25. The same measure for GDQT: not above 0.25. The same measure for TWQT: not above 0.25; for IVCI: not above 0.25. Next, TNFL: not above 0.25; MCVM: not above 0.25. As to MLWM, the enrichment ratio is not above 0.25. Regarding MKFL, the enrichment ratio was found to be 0.755.

Consider MCDM, for which the enrichment ratio is not above 0.25.

On to MCGM, for which the enrichment ratio amounted to 12.2.

Turning to MLNM, the enrichment ratio was not above 0.25. Next, MNFL: 14.1; MCAK: 21.4; MLAM: 15.5. The same measure for MAAK: not above 0.25; for MKAK: not above 0.25. Next, KFHC: not above 0.25.

On to RINI, for which the enrichment ratio is not above 0.25. Next, PWSK: not above 0.25; EKTT: not above 0.25; YVYD: not above 0.25. As to WNEY, the enrichment ratio was not above 0.25. Take VGWQ: the enrichment ratio amounted to 1.18. Turning to FPFF, the enrichment ratio is not above 0.25. Next, GAHW: not above 0.25; GIYF: not above 0.25. Next, RKRF: not above 0.25; TTDM: 22.8; TCYL: 16.2. Next, NCYL: not above 0.25; YTDM: not above 0.25; MCSQ: 11.6. Consider LSYL, for which the enrichment ratio came out at 11.2. Next, LTYL: 0.587; KCSQ: not above 0.25; ITDM: not above 0.25. The same measure for MQSQ: not above 0.25.

With LNYL, the enrichment ratio is not above 0.25. Next, KCYL: not above 0.25; YSLM: 9.22.

For KKFE, the enrichment ratio was not above 0.25. Next, ELTM: not above 0.25; TLNS: 6.81. The same measure for EHKW: not above 0.25. Next, HFHT: not above 0.25; QNLL: not above 0.25.

On to NWYY, for which the enrichment ratio is not above 0.25. The same measure for IMGQ: not above 0.25; for PTPW: not above 0.25. The same measure for TWNY: not above 0.25; for MCHM: 16.7.

Turning to KCHM, the enrichment ratio was not above 0.25. With MDHM, the enrichment ratio is not above 0.25.

As to YPGL, the enrichment ratio is not above 0.25. For the variant SGMF, the enrichment ratio came out at 13.3. The same measure for SGHF: not above 0.25.

For the variant SGCV, the enrichment ratio worked out at 15.2. Next, SGMW: not above 0.25; SGGF: 1.06. The same measure for SGNL: 0.304; for SGMD: not above 0.25; for SGCI: 10.3. The same measure for SGMN: 30.2.

As for SGWN, the enrichment ratio is not above 0.25. The same measure for SGMV: 14.3.

On to SGWV, for which the enrichment ratio was not above 0.25. The same measure for IRYD: not above 0.25. The same measure for ARIW: not above 0.25. Next, QYQP: not above 0.25. As to YDYL, the enrichment ratio is not above 0.25.

With LNRM, the enrichment ratio is not above 0.25. Next, SGMG: 0.699; SGMS: 6.87; SGMI: 25. Take EIPP: the enrichment ratio was not above 0.25.

As to HPCC, the enrichment ratio is not above 0.25. Next, SLCC: 8.22.

As to FECC, the enrichment ratio is 22.6.

With IPCC, the enrichment ratio is not above 0.25.

With FCCC, the enrichment ratio is not above 0.25. Next, SPCC: not above 0.25; TECC: 30; HECC: 7.31.

On to EECC, for which the enrichment ratio is not above 0.25. The same measure for IECC: 11.9. The same measure for SECC: 38; for FSCC: 1.27.
